Results on six compounds are retold here after PubChem BioAssay (EPA / NIEHS).

Several values for one entry are separate records, joined by “and”; a condition that tells them apart may be missing. Identical values can stand only once. Records with an inconclusive call do not appear. More than one record can exist for a structure, and the calls need not agree. Activity calls are given as the source filed them. How the source made its calls, unless noted: active means hit-call score of the fitted dose curve at least 0.9, where 1 is the maximum; inactive means score below 0.9.

Read-out in assay [1]: Monocyte Chemoattractant Protein-1 (MCP1), CCL2 (gene 6347)
The experiment in a line: BSK_LPS_MCP1: BioMAP Diversity Plus: LPS Assay for Monocyte Chemoattractant Protein-1 (MCP1) Biomarker Activity (AID 2283081).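 On AC50: secreted MCP-1 protein quantified by ELISA in culture supernatant.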 The conditions noted are these: primary human HUVEC with PBMC; actives raise or lower the signal. The essentials:
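LPS-stimulated HUVEC/PBMC co-culture; chemical, 24 h; MCP-1 by ELISA; bidirectional fit vs DMSO; cytotoxicity via SRB (0.1% stain, 10% TCA fix, 560 nm) in parallel wells.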

Assay [2] is described as follows: BSK_LPS_PGE2: BioMAP Diversity Plus: LPS Assay for Prostaglandin E2 (PGE2) Biomarker Activity (AID 2283082).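 On AC50: secreted prostaglandin E2 measured by ELISA in LPS-stimulated co-culture.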 The conditions noted are these: primary human HUVEC with PBMC; actives raise or lower the signal. The essentials:
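LPS-activated HUVEC/PBMC co-culture; cmpd dosed, 24 h; PGE2 by ELISA; bidirectional fit vs DMSO; SRB (0.1%, TCA-fixed, 560 nm) in parallel plates for overt cytotox.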

Read-out in assay [3]: Macrophage colony-stimulating factor (MCSF), CSF1 (gene 1435)
Nature of the assay: BSK_LPS_MCSF: BioMAP Diversity Plus: LPS Assay for Macrophage colony-stimulating factor (MCSF) Biomarker Activity (AID 2283083). The conditions noted are these: primary human HUVEC with PBMC; actives raise or lower the signal. The essentials: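 Compound is added to a human vascular primary co-culture of umbilical vein endothelium and blood mononuclear cells. After 24 h, M-CSF is quantified by ELISA. Signal changes are fitted in both directions against DMSO.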

Read-out in assay [4]: Tissue Factor, F3 (gene 2152)
The experiment in a line: BSK_LPS_TissueFactor: BioMAP Diversity Plus: LPS Assay for Tissue Factor Biomarker Activity (AID 2283084). The conditions noted are these: primary human HUVEC with PBMC; actives raise or lower the signal. The essentials:
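In this co-culture system of umbilical vein endothelium with PBMC, stimulated with LPS, cell-surface CD142 is detected by ELISA at 24 h. Endpoint values derive from bidirectional fitting, DMSO serving as baseline.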

Read-out in assay [5]: Tumor necrosis factor (Homo sapiens) (UniProt P01375)
Nature of the assay: BSK_LPS_TNFa: BioMAP Diversity Plus: LPS Assay for Tumour Necrosis Factor alpha (TNFa) Biomarker Activity (AID 2283085). The conditions noted are these: primary human HUVEC with PBMC; actives raise or lower the signal. The essentials: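 Read-out is ELISA of TNFa in primary human endothelial cell–PBMC co-cultures at 24 h after compound. Activity in either direction was fitted against DMSO.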

Read-out in assay [6]: Vascular cell adhesion molecule 1 (VCAM1), VCAM1 (gene 7412)
The experiment in a line: BSK_LPS_VCAM1: BioMAP Diversity Plus: LPS Assay for Vascular cell adhesion molecule 1 (VCAM1) Biomarker Activity (AID 2283086). Particulars: primary human HUVEC with PBMC; actives raise or lower the signal. In a few lines:
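HUVEC + PBMC co-culture, LPS system; compound 24 h; VCAM-1 by ELISA; bidirectional fit vs DMSO control; parallel SRB (0.1%, TCA-fixed, 560 nm) for cytotoxicity.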

Read-out in assay [7]: CD38, CD38 (gene 952)
Nature of the assay: BSK_SAg_CD38: BioMAP Diversity Plus: SAg Assay for CD38 Biomarker Activity (AID 2283087). The conditions noted are these: primary human HUVEC with PBMC; actives raise or lower the signal. In a few lines:
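Human HUVEC plus PBMC co-culture stimulated with superantigen; CD38 measured by ELISA 24 h after chemical dosing. Fluorescence read-out, bidirectional fit against DMSO; cytotoxicity tracked in parallel by SRB and Alamar Blue.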

Read-out in assay [8]: CD40, CD40 (gene 958)
Nature of the assay: BSK_SAg_CD40: BioMAP Diversity Plus: SAg Assay for CD40 Biomarker Activity (AID 2283088). The conditions noted are these: primary human HUVEC with PBMC; actives raise or lower the signal. In a few lines:
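Fluorescence ELISA read-out of CD40 from umbilical vein endothelium plus peripheral blood mononuclear cells, sampled 24 h after dosing. Values come from bidirectional curve fitting with DMSO as baseline.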

Read-out in assay [9]: CD69, CD69 (gene 969)
Nature of the assay: BSK_SAg_CD69: BioMAP Diversity Plus: SAg Assay for CD69 Biomarker Activity (AID 2283089).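 On AC50: cell surface CD69 protein quantified by ELISA with fluorescence detection.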 Particulars: primary human HUVEC with PBMC; actives raise or lower the signal. The essentials: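 ELISA, fluorescence read-out: CD69 on human umbilical vein endothelial cell + PBMC co-culture, 24 h post-dosing. Gain or loss of signal fitted bidirectionally against DMSO baseline.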

Read-out in assay [10]: Monocyte Chemoattractant Protein-1 (MCP1), CCL2 (gene 6347)
Nature of the assay: BSK_SAg_MCP1: BioMAP Diversity Plus: SAg Assay for Monocyte Chemoattractant Protein-1 (MCP1) Biomarker Activity (AID 2283090). Particulars: primary human HUVEC with PBMC; actives raise or lower the signal. In a few lines:
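MCP-1 levels in the endothelial–PBMC SAg co-culture were quantified by ELISA at 24 h post-dosing; both increases and decreases versus DMSO scored. Cytotoxicity monitored by SRB total protein in parallel cultures.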

Read-out in assay [11]: E-selectin (Homo sapiens) (UniProt P16581)
Nature of the assay: BSK_SAg_Eselectin: BioMAP Diversity Plus: SAg Assay for Eselectin Biomarker Activity (AID 2283091). Particulars: primary human HUVEC with PBMC; actives raise or lower the signal. In a few lines:
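Primary human endothelial cells and peripheral blood mononuclear cells were co-cultured and exposed to chemical for 24 hours. E-selectin levels were then quantified by ELISA, with bidirectional curve fitting normalised to DMSO controls.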

The nature of assay [12]: BSK_SAg_PBMCCytotoxicity: PBMC Cytotoxicity Assessment in the BioMAP Diversity Plus: SAg Assay (AID 2283093).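 Further: PBMC viability measured as Alamar Blue reduction fluorescence at 546/580 nm; fitted both ways against DMSO so a hit may be loss or gain of signal.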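 On AC50: PBMC superantigen activated with SEB plus TSST-1 one hour after compound addition.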 The conditions noted are these: primary human HUVEC with PBMC. The essentials: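 HUVEC/PBMC co-culture; PBMC exposed to chemical 1 h before SEB and TSST-1 activation (20 ng/mL each), incubated 90 h, then Alamar Blue 6 h, fluorescence 546/580 nm. Bidirectional fit versus DMSO baseline.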

Read-out in assay [13]: Interleukin-8 (IL8), CXCL8 (gene 3576)
Nature of the assay: BSK_SAg_IL8: BioMAP Diversity Plus: SAg Assay for Interleukin-8 (IL8) Biomarker Activity (AID 2283094). The conditions noted are these: primary human HUVEC with PBMC; actives raise or lower the signal. The essentials: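 ELISA read-out of IL-8 in a primary human vascular co-culture (umbilical vein endothelium plus PBMC), taken 24 h after compound addition. Values derive from bidirectional fits against DMSO negative controls.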

A short description of assay [14]: BSK_SAg_Proliferation: Cell Proliferation Assessment in the BioMAP Diversity Plus: SAg Assay (AID 2283095).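 Further: relative cell number as total protein by SRB absorbance in sub-confluent culture.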 Particulars: primary human HUVEC with PBMC. The essentials: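 Cells (endothelium plus PBMC, human primary) were dosed with chemical, cultured 96 h, fixed in 10% TCA and stained with 0.1% SRB. Absorbance at 560 nm gave relative protein, fitted bidirectionally relative to DMSO.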

Assay [15] is described as follows: BSK_SAg_SRB: Viability Assessment in the BioMAP Diversity Plus: SAg Assay (AID 2283096).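 Further: cells read one day after compound addition; hits may be either gain or loss of signal compared with DMSO.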 The conditions noted are these: primary human HUVEC with PBMC. The essentials:
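Human umbilical vein endothelial cells co-cultured with PBMC, read 24 h after compound dosing. Total protein measured by sulforhodamine B staining (0.1% SRB after 10% TCA fixation, absorbance 560 nm); bidirectional fit versus DMSO baseline.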

Read-out in assay [16]: Monokine induced gamma interferon (MIG), CXCL9 (gene 4283)
The experiment in a line: BSK_SAg_MIG: BioMAP Diversity Plus: SAg Assay for Monokine induced gamma interferon (MIG) Biomarker Activity (AID 2283092). Particulars: primary human HUVEC with PBMC; actives raise or lower the signal. In a few lines: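 ELISA readout of MIG/CXCL9; primary human umbilical vein endothelial cells co-cultured with peripheral blood mononuclear cells; 24 h post-dose; gain/loss fit vs DMSO baseline.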

Assay [17] addresses human CYP2A6, CYP2A6 (gene 1548) (UniProt P11509). The experiment in a line: NVS_ADME_hCYP2A6: NovaScreen (NVS) CYP450-related Enzyme Activity (ADME) Assay for human CYP2A6 (AID 2283099; active means hit-call score of the fitted dose curve at least 0.9, where 1 is the maximum). In a few lines: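 Recombinant human CYP2A6 from insect cells was incubated with chemical for 0.5 h and activity read by fluorescence. Single-concentration duplicates at 10 uM preceded concentration-response testing to 20 uM, with activity referenced to acetonitrile.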

The target of assay [18] is human CYP2B6, CYP2B6 (gene 1555) (UniProt P20813). The experiment in a line: NVS_ADME_hCYP2B6: NovaScreen (NVS) CYP450-related Enzyme Activity (ADME) Assay for human CYP2B6 (AID 2283101; active means hit-call score of the fitted dose curve at least 0.9, where 1 is the maximum). The essentials:
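Fluorescence-based enzyme activity of recombinant human CYP2B6, measured 1 h post-dose against acetonitrile vehicle baseline. Screened at a single concentration of 10 uM in duplicate before concentration-response follow-up.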

Chain of E-selectin (Homo sapiens) (P16581 whole entry, looked up): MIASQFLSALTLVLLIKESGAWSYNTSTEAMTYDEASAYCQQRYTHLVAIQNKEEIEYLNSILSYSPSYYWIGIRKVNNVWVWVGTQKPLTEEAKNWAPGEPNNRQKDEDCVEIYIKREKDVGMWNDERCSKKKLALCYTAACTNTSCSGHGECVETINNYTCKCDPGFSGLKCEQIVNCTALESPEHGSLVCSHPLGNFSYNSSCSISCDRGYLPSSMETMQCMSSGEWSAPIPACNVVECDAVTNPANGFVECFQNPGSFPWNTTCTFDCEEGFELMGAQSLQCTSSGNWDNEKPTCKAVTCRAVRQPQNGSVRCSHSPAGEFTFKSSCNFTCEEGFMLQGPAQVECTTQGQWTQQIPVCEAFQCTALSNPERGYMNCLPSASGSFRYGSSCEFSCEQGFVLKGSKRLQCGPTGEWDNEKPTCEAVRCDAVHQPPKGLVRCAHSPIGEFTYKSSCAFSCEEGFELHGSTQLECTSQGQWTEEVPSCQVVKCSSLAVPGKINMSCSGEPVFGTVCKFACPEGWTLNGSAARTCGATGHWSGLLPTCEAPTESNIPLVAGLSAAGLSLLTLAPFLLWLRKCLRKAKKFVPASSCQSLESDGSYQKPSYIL
Chain of Tumor necrosis factor (Homo sapiens) (P01375 whole entry, looked up): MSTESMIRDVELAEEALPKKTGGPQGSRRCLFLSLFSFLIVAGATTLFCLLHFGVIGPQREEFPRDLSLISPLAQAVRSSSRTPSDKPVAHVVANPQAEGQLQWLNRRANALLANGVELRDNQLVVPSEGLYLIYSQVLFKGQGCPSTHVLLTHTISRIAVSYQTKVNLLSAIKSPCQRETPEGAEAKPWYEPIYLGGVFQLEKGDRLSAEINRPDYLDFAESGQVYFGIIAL
Chain of human CYP2A6, CYP2A6 (gene 1548) (P11509 whole entry, looked up): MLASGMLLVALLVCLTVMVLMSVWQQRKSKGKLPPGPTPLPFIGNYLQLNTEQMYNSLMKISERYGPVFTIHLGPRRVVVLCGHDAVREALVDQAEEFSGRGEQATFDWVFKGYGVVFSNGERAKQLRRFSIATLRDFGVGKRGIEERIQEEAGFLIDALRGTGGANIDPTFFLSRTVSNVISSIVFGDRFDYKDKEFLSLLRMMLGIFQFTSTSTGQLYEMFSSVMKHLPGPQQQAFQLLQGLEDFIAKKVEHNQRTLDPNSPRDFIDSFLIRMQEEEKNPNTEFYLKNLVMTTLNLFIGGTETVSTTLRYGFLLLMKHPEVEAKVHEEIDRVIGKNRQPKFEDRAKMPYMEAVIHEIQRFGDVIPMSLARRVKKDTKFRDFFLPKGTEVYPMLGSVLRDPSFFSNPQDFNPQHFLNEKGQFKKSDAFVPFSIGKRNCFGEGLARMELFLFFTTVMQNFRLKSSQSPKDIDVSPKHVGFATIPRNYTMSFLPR
Chain of human CYP2B6, CYP2B6 (gene 1555) (P20813 whole entry, looked up): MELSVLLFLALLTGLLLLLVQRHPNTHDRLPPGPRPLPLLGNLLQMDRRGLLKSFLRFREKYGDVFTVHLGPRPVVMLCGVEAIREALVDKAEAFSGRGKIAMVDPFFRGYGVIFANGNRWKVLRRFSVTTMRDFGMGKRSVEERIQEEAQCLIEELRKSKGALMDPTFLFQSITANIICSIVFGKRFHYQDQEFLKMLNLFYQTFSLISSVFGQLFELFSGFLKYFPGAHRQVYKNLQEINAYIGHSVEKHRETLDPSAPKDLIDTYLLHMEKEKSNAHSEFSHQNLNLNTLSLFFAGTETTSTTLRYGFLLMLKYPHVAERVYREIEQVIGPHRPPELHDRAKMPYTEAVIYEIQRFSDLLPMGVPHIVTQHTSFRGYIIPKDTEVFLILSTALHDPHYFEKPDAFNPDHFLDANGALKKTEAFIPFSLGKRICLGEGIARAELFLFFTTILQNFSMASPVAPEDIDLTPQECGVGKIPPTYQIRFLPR

Take `CCNc1nc(NC(C)C)nc(SC)n1`: the outcome in assay [1], in [2], in assay [3], in assay [4], in [6] and in assay [8] was inactive. In addition, the result in [9], in assay [10], in assay [11], in assay [12], in [13] and in assay [14] was inactive. For the same compound, the outcome in assay [15] was inactive. Moreover, the AC50 in [5] is 5.99 µM (active); in assay [7], 14.9 µM (active).
For `COS(=O)(=O)OC`, the result in assay [1], in [2], in assay [3], in assay [4], in [6] and in assay [7] was inactive. The result in [8], in assay [9], in assay [10], in assay [11], in assay [12] and in assay [13] was inactive. In addition, the result in [14] and in assay [15] was inactive. The concentration at half-maximal activity (AC50) in assay [5] is 0.318 µM (active).
Regarding `O=C(N[C@H]1CN2CCC1CC2)c1cc2ccoc2cn1`, the result in assay [1], in [2], in [3], in assay [4], in assay [5] and in [6] was inactive. The result in [7], in assay [8], in [9], in assay [10], in [11] and in [16] was inactive. Also, the outcome in [12], in assay [13], in assay [14] and in [15] was inactive.
`Oc1c(Cl)c(Cl)c(Cl)c(Cl)c1Cl`: the AC50 is 2.92 µM (active) and 30.4 µM (active) in assay [1]; 4.98 µM (active) in assay [2]; 10.2 µM (active) and 25.5 µM (active) in assay [3]; 32.4 µM (active) in assay [4]; 10.2 µM (active) and 14.6 µM (active) in [6]; 27.7 µM (active) in assay [7]. For the same compound, the AC50 in assay [8] is 10.2 µM (active) and 24.1 µM (active); in assay [9], 10.2 µM (active) and 19.8 µM (active); in assay [10], 10.2 µM (active) and 33.6 µM (active); in assay [11] it was 27.3 µM (active); in [12] it was 8 µM (active); in assay [14], 15.8 µM (active) and 26.9 µM (active). Also, the AC50 in [15] is 14.6 µM (active) and 21.8 µM (active). The outcome in assay [2], in [4], in assay [11], in assay [12], in assay [13] and in assay [17] was inactive. In assay [18], the compound was classed as inactive.
Consider `Cc1cccc(C)c1N`, for which the result in assay [1], in [2], in assay [3], in assay [4], in assay [6] and in assay [7] was inactive. Also, the outcome in [8], in assay [9], in assay [10], in [11], in [16] and in assay [12] was inactive. Further, the outcome in [13], in assay [14] and in assay [15] was inactive.
For the compound `CC1=C2C[C@H]3[C@@H](CC=C4C[C@@H](O)CC[C@@]43C)[C@@H]2CC[C@]12O[C@@H]1C[C@H](C)CN[C@H]1[C@H]2C`, the outcome in assay [1], in assay [2], in assay [3], in assay [4], in assay [5] and in assay [6] was inactive. Further, the result in assay [7], in assay [8], in [9], in assay [10], in assay [11] and in assay [16] was inactive. The result in assay [12], in assay [13], in [14] and in assay [15] was inactive.
